Measurements: PMC13494018

B1: d8r1_design_ppi_1318_dldesign_0_cycle1_af2pred (protein)
chain: SAAAAAAARGEAAVASLTATGAAIVAAAKKDPSEAASMVRAVKNLGQAYANRVPPEYAAKVLAVAATYAAQIAAIM
B2: d8r1_design_ppi_1339_dldesign_0_cycle1_af2pred (protein)
chain: AEAWLAEIREIVSRAVEAAQAGDVETLEAAVEEARALAERAPPEVRPAAENAAAFNQLLLELTKERLAEKA
B3: d8r1_design_ppi_509_dldesign_0_cycle1_af2pred (protein)
chain: KDEHFDKMVEYLKKAQEAYNKAVAAAKAGDADAAKAALAKAQEYYDKAIKEAEKYSPEAGAAMKSTKEKSVAIANAAL
B4: d8r1_design_ppi_134_dldesign_0_cycle1_af2pred (protein)
chain: AAAEAAREAVRAAAAAAREAAAKMSPSKAKAVESIVERTTRVADELIAAGDYRTAVRAAASAEAAAKTLLEVDK
B5: d8r1_design_ppi_310_dldesign_0_cycle0_af2pred (protein)
chain: SRARALASIAALAELAAELAEENPASGAQLGKVVASALAALGLTDEAARVAAASPADLKAVMREVAAAARAAAAALA
B6: d8r1_design_ppi_869_dldesign_0_cycle1_af2pred (protein)
chain: SEEAQAAVRFARNLLEVARLRAEEDPARGRAIAANLEVAARTLAEKHAGLPEAEELRRLAAEAAALAAELA
B7: d8r1_design_ppi_536_dldesign_0_cycle1_af2pred (protein)
chain: NKDKEIAELLLKLAEAAKEDPEKALKIAEEIEKLGNKEFGGALKTLLELAVAEKGKAGENAKAAAIVLSTSRAEDLLAK
B8: d8r1_design_ppi_167_dldesign_0_cycle1_af2pred (protein)
chain: SKEERYKKAAEWLAETSKKAIALRKANPAVAPLAIKMHGAAAHAAAALVAGDEEKAEEYKKKSEEYLKEAEAAIA
B9: d8r1_design_ppi_509_dldesign_0_cycle0_af2pred (protein)
chain: SDEKWAAAAAHMGAAQKAADAAVAAAAAGNTAAAKAAQAEAAAHYDKAAEEAKEYSPEAGAAMKSTREATVALINAKL
B10: d8r1_design_ppi_1324_dldesign_0_cycle1_af2pred (protein)
chain: AAAKLAALKKEIKALIGAAAAYQIAKDSSKLDEYVAKANKLIALADKDPVAAAKETAKLAEEAGDEETAKKAKEAAKEAKKL
B11: d8r1_design_ppi_1425_dldesign_0_cycle0_af2pred (protein)
chain: STESREKALKAISEKSKAKAKKLAAEDPAKGLALAKNAAKSFKDWAKADPETKETAEAQAKEHEALAKEIAAAA
B12: d8r1_design_ppi_869_dldesign_0_cycle0_af2pred (protein)
chain: SEDAQSAVRFAQNTLETAKRKAAEDPARGRQIAANLATAAATAAAKFAGLPEAATLKALQAQAAALAAALA
B13: d8r1_design_ppi_1425_dldesign_0_cycle1_af2pred (protein)
chain: SVEERKKRAEAIAKRSRAVARALAAADPARGIALAESAAVSFEKWAELYPEIKEFAEALAAEHRALAAEIRAAA
B14: d8r1_design_ppi_286_dldesign_0_cycle1_af2pred (protein)
chain: SNEEKAEDLRFMARAVLGVGATASAAETAAFLNDVAAAAARLDPEAGAAVAAIGAAAAASGDAKAAAKAAAAVLEAAAEEFL
B15: d8r1_design_ppi_1265_dldesign_0_cycle1_af2pred (protein)
chain: SENEEAAKALTRAAEAAARYLAEKYGELAKEAAKLIAKAAEADAETAVKYLEEAVKLLDEAGKKTGATKETDALKAMAEKAAELKKA
B16: d8r1_design_ppi_671_dldesign_0_cycle1_af2pred (protein)
chain: AESYRAAAAAIAQAAADNPAGAADAAAALVAMAKMSSPEKAAAIAEGVEAVAEGAPADVRALLLAAAAEIKAIV
B17: d8r1_design_ppi_1447_dldesign_0_cycle1_af2pred (protein)
chain: SEAEDIASFARMATTAAASAAKKDIASAKTLMDAVAKLPGAAAHVTAAGNAAIAAAATVDPARAAELAAYLAARLAAL
B18: d8r1_design_ppi_1356_dldesign_0_cycle1_af2pred (protein)
chain: DPELIARTALSAAVMLEKGVAGTPEAALNAADGSALLLESKAESFGSEELKELAKKAKEAAKKIKADPEAGKKALREVAEELKKLAE
B19: d8r1_design_ppi_1470_dldesign_0_cycle1_af2pred (protein)
chain: DAAAQAATALQGAKNALAAADLLEAEGTKGALLAAGSLYIAAGEQLATAYTLLGKPEEGKAVAAELNAKGKALLAAA
B20: d8r1_design_ppi_139_dldesign_0_cycle1_af2pred (protein)
chain: AKLIEELKKEAKAVKELAKKGAPAEELDAAVKKLGEAMTKLAKAMATMSPEEKAKARAALAEAAKAAIEAGEVAEKLRAA

Target: PDL1, Q9NZQ7
Sequence (Q9NZQ7 whole entry): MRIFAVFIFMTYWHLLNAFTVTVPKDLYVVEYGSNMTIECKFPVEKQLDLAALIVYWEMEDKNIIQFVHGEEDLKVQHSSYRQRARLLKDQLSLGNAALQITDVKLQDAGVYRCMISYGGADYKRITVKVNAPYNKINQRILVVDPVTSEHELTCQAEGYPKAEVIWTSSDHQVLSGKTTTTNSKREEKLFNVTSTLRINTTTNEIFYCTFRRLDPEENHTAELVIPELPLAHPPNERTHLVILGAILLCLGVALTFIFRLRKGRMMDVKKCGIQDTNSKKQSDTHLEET

Binding in a display sort, active:
B1 binds
B2 binds
B4 binds
B6 binds
B14 binds
B15 binds

Binding in a display sort, inactive:
B3 not found
B5 not found
B7 not found
B8 not found
B9 not found
B10 not found
B11 not found
B12 not found
B13 not found
B16 not found
B17 not found
B18 not found
B19 not found
B20 not found
